For orientation: inhibition means the drop in the measured response relative to a control, in per cent.

Screen size: about 1,000 compounds; about 200 (20%) were called active. A selection follows. Potency and affinity values are given separately. Values without a mark were called inactive. No stated cut-off is given here; in the data, active means inhibition above about 55%; inactive means the rest.

For the assay, the target named is Dual specificity protein phosphatase 3 (Homo sapiens) (UniProt P51452). The assay is described as follows: VHR1 phosphatase inhibitors, biochemical (AID 1878). Particulars: recombinant VHR phosphatase, fluorogenic substrate; at 13.3 µM; hits give high values.
Sequence of Dual specificity protein phosphatase 3 (Homo sapiens) (P51452 whole entry, looked up): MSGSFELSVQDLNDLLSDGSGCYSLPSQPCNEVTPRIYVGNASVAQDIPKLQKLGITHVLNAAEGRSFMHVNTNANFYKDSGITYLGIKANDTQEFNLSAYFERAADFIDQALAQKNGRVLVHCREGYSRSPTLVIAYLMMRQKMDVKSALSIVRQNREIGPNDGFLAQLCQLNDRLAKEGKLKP
`CCN(CC)CCNC(=O)CCN1N=C(c2ccccc2)CCC1=O`: the inhibition is 2.7%.
As for `Cc1nc(C)c(C(=O)Nc2cccc(C)c2C)s1`, the figure is 32.5%.
As to `CC1CC(C)CN(CCCNC(=O)c2ccc(CNS(=O)(=O)c3ccc(F)cc3)cc2)C1` (stereo not drawn), the inhibition was 2.4%.
For `COc1ccc2[nH]c(=O)c(-c3noc(-c4ccc(F)cc4)n3)cc2c1`, the inhibition was 97.2% (active).
As to `CC1=C(C(=O)OCc2ccccc2)C(c2ccc([N+](=O)[O-])cc2)NC(=O)N1C` (stereo not drawn), the inhibition was 2.8%.
The same measure for `COc1ccc(Br)cc1/C=N/n1nnnc1N`: 5.9%; for `CCOC(=O)c1ccc(N/N=C/c2cc(Br)cc([N+](=O)[O-])c2O)cc1`: 27.8%.
Regarding `Oc1cc(Br)ccc1C=Nc1ccc(N2CCCCC2)cc1`, the inhibition is -10%.
Take `Cc1ccc(S(=O)(=O)N(C)C)cc1NC(=S)N(C)C1CCN(C)CC1`: the inhibition is -3.6%.
On to `CCOc1ccccc1CN1CCC(n2nccc2NC(=O)C2CCCC2)CC1`, for which the inhibition was -19.2%.
`O=C(CCC(=O)c1ccc(F)cc1)NCc1ccccc1C(F)(F)F`: the inhibition was 2.4%.
Regarding `CCN1CCN(CCCNC(=O)CS(=O)(=O)Cc2nc(-c3ccccc3C)oc2C)CC1`, the inhibition was -9.5%.
Consider `COc1cccc(CNC(=O)C2CCN(c3nn4c(=O)cc(C)nc4s3)CC2)c1`, for which the inhibition was -8.6%.
For the compound `COc1ccc2c(c1)c(=O)oc1c(C)c(OCc3cc(C(=O)O)oc3C)ccc12`, the inhibition is 40.3%.
As for `O=C(O)c1ccc(-n2cccc2/C=C2/SC(=O)N(CC(=O)N3CCCC3)C2=O)cc1`, the figure is 96.8% (active).
For `CCOC(=O)c1ccc(NC(=O)CSc2nnc(CNC(=O)c3ccco3)o2)cc1`, the inhibition was 28.4%.
Take `S=c1[nH]nc(-c2ccccc2)n1/N=C/c1c[nH]c2ccccc12`: the inhibition was 1.6%.
With `CN(C)CCCNC(=S)N(CCCN(C)C)Cc1cc2cc3c(cc2[nH]c1=O)OCO3`, the inhibition is -11.5%.
Consider `COc1cc(NC(=O)CCc2nnc3ccc(N4CCCCC4)nn23)cc(OC)c1OC`, for which the inhibition was -6.5%.
Consider `CCOCCCNC(=O)C1CC(=O)N(CCc2ccccc2)C1` (stereo not drawn), for which the inhibition is 15%.
In the case of `COCCCNC(=O)c1ccc(CS(=O)(=O)c2ccccc2OC)o1`, the inhibition was -5.7%.
For the compound `COC(=O)c1ccnc(/C=N/O)c1`, the inhibition is 9.3%.
For the compound `O=C(CCc1nnc2ccc(NCc3ccccc3)nn12)NC1CCCCC1`, the inhibition was 4.6%.
As for `COc1ccc(N(C(=O)CNC(=O)c2ccco2)C(C(=O)NC2CCCCC2)c2ccncc2)cc1` (stereo not drawn), the figure is -11%; as for `COc1ccc(/C=C/C(=O)NC(=S)Nc2cc([N+](=O)[O-])ccc2O)cc1OC`, 95.7% (active).
As for `COCCNC(=O)CN1N=C(c2ccc(C)cc2)CCC1=O`, the inhibition was 6.3%.
Take `COc1cc(/C=C2/C(=O)NN(c3ccc(Cl)cc3)C2=O)cc(OC)c1O`: the inhibition is 17.9%.
The same measure for `CCOC(=O)C1(CCc2ccccc2)CCN(CC(O)CO)CC1` (stereo not drawn): -10.8%; for `O=C(N=C1SC2CS(=O)(=O)CC2N1Cc1ccccc1)C1CCCO1` (stereo not drawn): -9.5%; for `COCCCNC(=O)Cn1cc(/C=C(\C#N)C(=O)NC2CC2)c2ccccc21`: -8.8%.
Turning to `O=C1CN(C(=O)c2ccccc2)C(c2ccccc2)c2cc(F)ccc2N1` (stereo not drawn), the inhibition is -4.4%.
With `CN(C(=O)c1ccc(COc2ccccc2Cl)o1)c1ccccc1`, the inhibition was 15%.
With `CC(C)Cn1c(=O)c2ccccc2n2c(CCC(=O)NC3CCN(Cc4ccccc4)CC3)nnc12`, the inhibition is 17.9%.
Turning to `Cc1ccc(C(=O)Nc2ccccc2N2CCCC2)cc1`, the inhibition was 21%.
On to `CC(c1ccccc1)N1CCn2c(nc3cc(NC(=O)NC4CCCCC4)ccc32)C1` (stereo not drawn), for which the inhibition was -21.4%.
As for `CC1(C)CC(NS(=O)(=O)c2ccc(C(C)(C)C)cc2)CC(C)(C)N1`, the inhibition is 6.7%.
As to `C=CCn1c(=O)c2c(nc3n2CCCN3Cc2ccccc2)n(C)c1=O`, the inhibition is -4%.
The same measure for `CN(c1ccccc1)S(=O)(=O)c1nnc(NC(=O)C2CCCCC2)s1`: -1.3%.
As for `O=C1C(Cl)=C(N2CCOCC2)C(=O)N1c1ccccc1F`, the inhibition was -7.3%.
`CCOc1ccc(-n2c(SCC(=O)N3CCc4ccccc43)nnc2-c2c[nH]c3ccccc23)cc1`: the inhibition is 83.6% (active).
On to `COc1ccccc1CN1CC(C(=O)NCc2ccc(C)c(F)c2)CCC1=O` (stereo not drawn), for which the inhibition is -6.8%.
As to `CC(=O)c1cccc(CN2CCC(CO)(CCOc3ccccc3)CC2)c1`, the inhibition was -26.7%.
Regarding `Cc1c(C)n(C)c2ccc(C(=O)NCCCN3CCCCC3C)cc12` (stereo not drawn), the inhibition was -11%.

The record behind these values is PubChem BioAssay AID1878 (Sanford-Burnham Center for Chemical Genomics, 2009).
